In patent US20120264815, “REVERSIBLE PLATELET INHIBITION” (DUKE UNIVERSITY, published 2012):

The sequences below were run against von Willebrand factor (VWF) (Homo sapiens, UniProt P04275 P04275:764-2813) (assay: filter; binding decreased). Conditions: tags: Haematologic Technologies Inc. (factor VIII free); label: 5'-32P; ssRNA; 2'-F pyrimidines.
Description: Dissociation constants (Kd) of each truncate were determined using double-filter nitrocellulose filter binding assays (Pergolizzi et al, Blood 108:862-869 (2006)). All binding studies were performed in binding buffer F (20 mM HEPES, pH 7.4, 150 mM NaCl, 2 mM CaCl₂, and 0.1% BSA) at 37° C. Human purified VWF (with factor VIII and factor VIII free) was purchased from Haematologic Technologies Inc. (Essex Junction, VT) and used in the double-filter nitrocellulose filter binding assay to determine the Kd of individual clones. Briefly, RNA was dephosphorylated using bacterial alkaline phosphatase (Gibco BRL, Gaithberg, Md.) and end-labeled at the 5′ end with T4 polynucleotide kinase (New England Biolabs, Beverly, Mass.) and [γ³²P] ATP (Amersham Pharmacia Biotech, Piscataway, N.J.). Direct binding was performed by incubating ³²P—RNA with VWF in physiological buffer+1 mg/ml BSA at 37° C. for 5 min. The fraction of the nucleic acid-protein complex which bound to the nitrocellulose membrane was quantified with a phosphoimager (Molecular Dynamics, Sunnyvale, Calif.).
In the case of “GGGAGGACGAUGCGGUGGACGAACUGCCCUCAGCUACUUUCAUGUUGCUGACGCACAGACGACUCGCUG”, the binding signal was 50 % Bmax.
“GGGAGGACGAACUGCCCUCAGCUACUUUCAUGUUGCUGACGCACAGACGACUCGCUG” gave a binding signal of 58 % Bmax.
For “GGGAGGACGAUGCGGUGGACGAACUGCCCUCAGCUACUUUCAUGUUGCUGACGCACAGA”, the binding signal was 22 % Bmax.
“GGGAGGACGAUGCGGUGGACGAACUGCCCUCAGCUACUUUCAUGUUGCUGACGCACAGACGACUCG” showed a binding signal of 28 % Bmax.
For “GGGAGGACGAUGCGGUGGACGAACUGCCCUCAGCUACUUUCAUGUUGCUGACGCACAGACAGC”, the binding signal was 36 % Bmax.
“GGGAGGAACUGCCCUCAGCUACUUUCAUGUUGCUGACGCACAGACGACUCGCUG” showed a binding signal of 45 % Bmax.
“GGGAGGACGAUGCGGUGGACGAACUGCCCUCAGCUACUUUCAUGUUGCUGACGCACAGACGACUCGCUGAGG” was tested, and the binding signal was 50 % Bmax.
